According to PubChem BioAssay (EPA / NIEHS):
Where “and” joins values, the source holds several entries; their conditions need not be identical. Equal entries are not always repeated. Inconclusive results are not listed. Calls of active or inactive are those of the source. How the source made its calls, unless noted: active means hit-call score of the fitted dose curve at least 0.9, where 1 is the maximum; inactive means score below 0.9.

What was measured:
[1] = IUF_NPC1_cytotoxicity_72hr: Cytotoxicity Assessment at 72 hours in the Leibniz Research Institute for Environmental Medicine (IUF) Neural Progenitor Cell Proliferation Assay (NPC1) (AID 2284332; active means hit-call score of the fitted dose curve at least 0.9, where 1 is the maximum;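 further: rising LDH signal means more cytotoxicity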)
How it was run: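 Human fetal neural progenitor spheres (0.3 mm) in EGF/FGF proliferation medium, 37C, exposed 72 h without renewal. LDH release in supernatant read by resorufin fluorescence; gain of signal scored relative to dynamic range.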

[2] = VALA_TUBIPS_Antagonist_CellCount: Viability Assessment in the VALA Sciences human iPS-derived Endothelial Tubule Formation (TUBIPS) Antagonism Assay (AID 2284335; active means hit-call score of the fitted dose curve at least 0.9, where 1 is the maximum)
[3] = test system: Brachyury (BRA) Protein Expression, Deisenroth Lab, TBXT (gene 6862); test: CCTE_Deisenroth_DEVTOX-GLR_legacy_Bra: (Legacy) CCTE's DevTox GLR-Endo Assay Evaluation of Brachyury (BRA) Protein Expression, Deisenroth Lab (AID 2284329)
Procedure: CCTE_Deisenroth_DEVTOX-GLR_legacy assay is a cell-based, multiplex-readout assay that uses RUES2-GLR, a human pluripotent cell line, with measurements taken at 48 hours after chemical dosing in a 384-well microplateCCTE_Deisenroth_DEVTOX-GLR_legacy_Bra is one of 4 assay components calculated from the CCTE_Deisenroth_DEVTOX-GLR_legacy assay that measures an increase in the percentage of cells in an […] state. It is designed to make measurements of inducible reporter a form of fluorescent protein induction as detected with optical fluorescence microscopy. Percentage Bra+ cells are determined by calculating the number of Bra+ cells divided by cell count. A cell is Bra+ if the cell Bra mean intensity is 5x BMAD above the pluripotent control median cell Bra mean. The assay endpoint was analyzed with bidirectional fitting with the 0.2% DMSO control median percent Bra in the DEVTOX-GLR assay subtracted.Data from the assay component CCTE_Deisenroth_DEVTOX-GLR_legacy_Bra was analyzed into 1 assay endpoint. This assay endpoint, CCTE_Deisenroth_DEVTOX-GLR_legacy_Bra, was analyzed in the positive analysis fitting direction relative to DMSO as the negative control and baseline activity. Using a type of inducible reporter, gain-of-signal activity can be used to understand changes in gene expression. Furthermore, this assay endpoint can be referred to as a secondary readout, because this assay has produced multiple assay endpoints where this one serves as a measure of mesoderm differentiation. To generalize the intended target to other relatable targets, this assay endpoint is annotated to the transcription factor intended target family, where the subfamily is T-box protein.
All assay protocols are aligned to the DevTox GLR-Endo assay workflow. Cells are seeded into 384-well microplates for 24 hours prior to initiating differentiation in defined media for a total duration of 48 hours. A total of two chemical exposures are administered in 24-hour intervals during the 48-hour differentiation period. At the assay termination point, cells are fixed and stained with a fluorescent dye demarcating the nucleus. High-content imaging is used to acquire brightfield and fluorescent channel images across 5 fields per well. Cell identification and mean biomarker fluorescence intensities are calculated with image analysis software to determine the total cell counts for viability assessment and the biomarker expression frequency for each lineage-dependent assay. A typical experimental design tests a 10-point concentration series (1 nM - 200 uM) for 28 compounds in single technical replicate. Assay plate controls include non-differentiated pluripotent cells (baseline control), lineage-specific differentiated cells (differentiation control), and DMSO solvent exposed differentiated cells (solvent control). Experiments typically comprise a minimum of four experimental replicates (n=4).

[4] = CCTE_Deisenroth_DEVTOX-GLR_legacy_CellCount: (Legacy) Viability Assessment in CCTE's DevTox GLR-Endo Assay, Deisenroth Lab (AID 2284331); conditions: actives raise or lower the signal
How it was run: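 Human pluripotent RUES2-GLR cells differentiated 48 h with two 24-h-interval exposures, 10-point 1 nM–200 uM series, 0.2% DMSO. Fixed nuclei counted by high-content imaging (5 fields/well); bidirectional fit vs DMSO, n≥4.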

[5] = CCTE_Deisenroth_5AR_NBTE_donor: CCTE's 5alpha-reductase NanoBRET Target Engagement Assay […], Deisenroth Lab (AID 2284319); conditions: actives raise or lower the signal
How it was run: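 HEK293T cells transiently expressing SRD5A2-NanoLuc, exposed 5 h to chemicals (8 points, 10 nM - 29.9 uM), with testosterone tracer for the final 2 h. Donor luminescence at 460 nm read after Nano-Glo substrate plus extracellular NanoLuc inhibitor; bidirectional fit versus DMSO.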

[6] = CCTE_Deisenroth_5AR_NBTE_acceptor: CCTE's 5alpha-reductase NanoBRET Target Engagement Assay - Autofluorescence Screen, Deisenroth Lab (AID 2284321); conditions: actives raise or lower the signal;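 further: compound fluorescence in the acceptor channel under 460 nm excitation flags autofluorescence artifacts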
How it was run: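 Acceptor fluorescence intensity was read as an artifact-detection endpoint. Test chemicals at an assumed nominal 100 uM were excited at 460 nm across three independent runs. Activity was fitted bidirectionally against DMSO.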

SRD5A2 (gene 6716) = test: CCTE_Deisenroth_5AR_NBTE_ratio: CCTE's 5alpha-reductase NanoBRET Target Engagement Assay - Ratio, Deisenroth Lab (AID 2284322); conditions: actives raise or lower the signal
How it was run: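 HEK293T transiently expressing SRD5A2-NanoLuc; cells exposed to chemical (8-point, 10 nM - 29.9 uM) for 5 h total, testosterone tracer added for final 2 h. NanoBRET acceptor/donor ratio (650/460 nm), bidirectional fit vs DMSO.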

[7] = TAMU_PeakParms_SingleDonor1434_Asystole: Texas A&M University (TAMU) 1.5-hr Human Induced Pluripotent Stem Cell (iPSC)-derived Cardiomyocytes Calcium (Ca+2) Flux Assay for Cardiotoxicity: Asystole (quiescence of beating) (AID 2284328; active means hit-call score of the fitted dose curve at least 0.9, where 1 is the maximum)
How it was run: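 Average Ca2+-flux peak frequency (beats/s) was recorded in single-donor iPSC-derived cardiomyocytes after 90 min exposure (0.2–100 uM final, 0.5% DMSO). Asystole POD set as EC95 against DMSO, no preprocessing.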

[8] = VALA_TUBHUV_Antagonist_TubuleLength: VALA Sciences human Umbilical Vein Endothelial Tubule Formation (TUBHUV) Antagonism Assay (AID 2284325; active means hit-call score of the fitted dose curve at least 0.9, where 1 is the maximum)
Procedure: VALA_TUBHUV_Antagonist is a cell-based, multiplexed assay that uses human umbilical vein endothelial cells (HUVEC). Measurements were taken 72 hours after chemical dosing in a 96-well plate.VALA_TUBHUV_Antagonist_TubuleLength is the one of two assay components measured from the VALA_TUBHUV_Antagonist assay. It is designed to make measurements of tubulogenesis, a form of morphology reporter, as detected with fluorescence intensity signals by HCS Fluorescent Imaging technology. This VALA_TUBHUV_Antagonist assay was designed to detect chemical suppression of tubulogenesis, i.e. antagonism.Data from the assay component VALA_TUBHUV_Antagonist_TubuleLength was analyzed at the endpoint, VALA_TUBHUV_Antagonist_TubuleLength, in the positive analysis fitting direction relative to DMSO as the negative control and baseline of activity. Using a type of morphology reporter, loss-of-signal activity can be used to understand developmental effects. To generalize the intended target to other relatable targets, this assay endpoint is annotated to the neurodevelopment intended target family, where the subfamily is tubulogenesis.
This HUVEC-HDF assay was designed to detect chemical suppression of tubulogenesis, i.e. antagonism. […]

[9] = VALA_MIGHUV1_ScratchOnly_CellCount: Viability Assessment in the VALA Sciences human Umbilical Vein Endothelial Cell Migration (MIGHUV) Assay, Scratch Wound Inhibited Recovery (AID 2284327; active means hit-call score of the fitted dose curve at least 0.9, where 1 is the maximum)
How it was run: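 HUVEC scratched after 24 h culture, chemical added within 30 min at 6 concentrations in triplicate (0.1% DMSO vehicle). After 24 h recovery, fixed cells were counted by Hoechst nuclear imaging in the wound area.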

Compound: O=P(OC(CCl)CCl)(OC(CCl)CCl)OC(CCl)CCl
- outcome [1]: inactive
- outcome [2]: inactive

Compound: CC[C@H](C)C(=O)O[C@H]1C[C@@H](C)C=C2C=C[C@H](C)[C@H](CC[C@@H]3C[C@@H](O)CC(=O)O3)[C@H]21
- AC50 [3]: 37.6 µM (active)
- AC50 [4]: 2.83 µM (active)

Compound: CCC(C)(C)C(=O)O[C@H]1C[C@@H](C)C=C2C=C[C@H](C)[C@H](CC[C@@H]3C[C@@H](O)CC(=O)O3)[C@H]21
- outcome [5]: inactive
- outcome [6]: inactive
- outcome (SRD5A2 (gene 6716)): inactive

Compound: O=C(O)c1cc(N=Nc2ccc(S(=O)(=O)Nc3ccccn3)cc2)ccc1O
- outcome [5]: inactive
- outcome [6]: inactive
- AC50 (SRD5A2 (gene 6716)): 58.5 µM (active)
- outcome [3]: inactive
- outcome [4]: inactive

Compound: CC[C@H]1OC(=O)[C@H](C)[C@@H](O[C@H]2C[C@@](C)(OC)[C@@H](O)[C@H](C)O2)[C@H](C)[C@@H](O[C@@H]2O[C@H](C)C[C@H](N(C)C)[C@H]2O)[C@](C)(O)C[C@@H](C)C(=O)[C@H](C)[C@@H](O)[C@]1(C)O
- outcome [5]: inactive
- outcome [6]: inactive
- outcome (SRD5A2 (gene 6716)): inactive

Compound: O=C1CCC(N2C(=O)c3ccccc3C2=O)C(=O)N1 (centres undefined)
- outcome [7]: inactive
- outcome [3]: inactive
- outcome [4]: inactive

Compound: CCOC(=O)c1ccc(C2CCC(NC[C@H](O)COc3ccc(O)c(NS(C)(=O)=O)c3)CC2)cc1 (some centres undefined)
- AC50 [5]: 62.7 µM (active)
- AC50 [6]: 50 µM (active)
- AC50 (SRD5A2 (gene 6716)): 79.2 µM (active)

Compound: O=C(OC[C@H]1O[C@@H](OC(=O)c2cc(O)c(O)c(OC(=O)c3cc(O)c(O)c(O)c3)c2)[C@H](OC(=O)c2cc(O)c(O)c(OC(=O)c3cc(O)c(O)c(O)c3)c2)[C@@H](OC(=O)c2cc(O)c(O)c(OC(=O)c3cc(O)c(O)c(O)c3)c2)[C@@H]1OC(=O)c1cc(O)c(O)c(OC(=O)c2cc(O)c(O)c(O)c2)c1)c1cc(O)c(O)c(OC(=O)c2cc(O)c(O)c(O)c2)c1
- outcome [5]: inactive
- outcome [6]: inactive
- outcome (SRD5A2 (gene 6716)): inactive

Compound: Cn1c(=O)c2c(ncn2C)n(C)c1=O
- outcome [4]: inactive

Compound: NC(=O)NO
- outcome [7]: inactive
- outcome [3]: inactive
- AC50 [4]: 64.7 µM (active)

Compound: CN(C)c1ccc(N=NS(=O)(=O)O)cc1
- outcome [5]: inactive
- outcome [6]: inactive
- AC50 (SRD5A2 (gene 6716)): 64.2 µM (active)

Compound: CCCCCCc1ccc(O)cc1O
- outcome [7]: inactive

Compound: CC(C)c1cccc(C(C)C)c1N1C(=O)c2ccc(O)cc2C1=O
- AC50 [8]: 10.7 µM (active) and 50 µM (active)
- AC50 [9]: 11.7 µM (active)

Compound: C[C@](N)(Cc1ccc(O)c(O)c1)C(=O)O
- outcome [3]: inactive
- outcome [4]: inactive

Compound: Nc1nc2ncc(CNc3ccc(C(=O)N[C@@H](CCC(=O)O)C(=O)O)cc3)nc2c(=O)[nH]1
- outcome [4]: inactive

Compound: Nc1ccc(Nc2ccccc2)cc1
- AC50 [5]: 28.3 µM (active)
- AC50 [6]: 31.5 µM (active)
